pS6 MEF inh: Acumen qHTS Assay for Inhibitors of the mTORC1 Signaling Pathway in MEF (Tsc2-/-, p53-/-) Cells: Sytravon; Tsc2-/- p53-/- MEF, phospho-rpS6 immunofluorescence/PI, 24 h; Potency, µM (top dose mostly 38.3 µM), actives largely listed as inhibitors; actives 0.78% (n = 44,000); also: nearly all actives have a fitted effect of over 50% in size
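Cell-based qHTS: Tsc2-/- p53-/- MEF, 24 h cpd, 37 °C; fix/perm, anti-phospho-S6 Alexa-488 + PI; Acumen 488 nm scan; pS6/PI ratio, % positive cells; rapamycin 7.5 nM = inhibition ref; PI count = viability.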
p53null 32C kill: qHTS Screen for Compounds that Selectively Target Cancer Cells with p53 Mutations: Cytotoxicity of p53 Null Cells at the Permissive Temperature | actives 0.62% (n = 55,000) | AID 903, 2007 | Potency, µM (top dose mostly 46.1 µM), hits mostly cytotoxic | H1299-neo p53 null cells, ATP luminescence, 24 h, 32C; also: nearly all actives have a fitted effect of over 55% in size
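H1299-neo (p53 null) cells, 600/well, treated 24 h at 32C with compound up to 46 uM; ATPlite luminescence viability, normalized to DMSO and 100 uM tamoxifen; AC50 by Hill fit.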
p53null 39C kill: qHTS Screen for Compounds that Selectively Target Cancer Cells with p53 Mutations: Cytotoxicity of p53 Null Cells at the Nonpermissive Temperature; AID 904, 2007; H1299 p53-null (neo) cells, 39C, ATPlite viability, 24 h; Potency, µM (top dose mostly 46.1 µM), hits mostly cytotoxic; actives 0.97% (n = 55,000); also: nearly all actives have a fitted effect of over 50% in size
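ATP-luminescence viability readout (ATPlite, 20 min RT) after 24 hr compound treatment at 39C of H1299-neo or H1299-p53A138V cells; titration up to 46 uM; normalized to DMSO and 100 uM tamoxifen; Hill-fit AC50.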
S16 viability: Cell viability qHTS assay in S16 Pmp22-F2sN cells | S16 Pmp22-F2sN Schwann cells viability, CellTiter-Glo, 24 h | Potency, µM (doses to about 57.5 µM), usual class: cytotoxic | actives 0.48% (n = 43,000); also: nearly all actives have a fitted effect of over 65% in size
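Seed 500-1,000 S16 Pmp22-F2sN cells per well in phenol-red-free DMEM with 10% heat-inactivated FBS; pin-add 23 nL compound; incubate 24 h at 37C; add CellTiter-Glo, wait 15 min protected from light; read luminescence.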
SKOV3 invasion: Primary qHTS assay for Inhibitors of ovarian cancer metastasis using an organotypic tumor microenvironment (TME) model | SKOV3ip1-GFP adhesion/invasion on 3D omental model, fluorescence | Potency, µM (highest dose often 45.8 µM), hits mostly inhibitors | actives 0.1% (n = 46,000) | AID 1963576, 2024; also: nearly all actives have a fitted effect of over 65% in size
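Primary human omental fibroblast/mesothelial 3D culture pre-formed 48 h. SKOV3ip1-GFP cells added with compounds (0.36-46 umol/L), incubated 2 h RT/16 h 37 C, fixed; GFP cells quantified at 488/509 nm.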
PMP22 txn: Cell-based coincidence reporter assay to measure PMP22 gene transcription in S16 Pmp22-F2sN cells - Primary screen; S16 Pmp22-F2sN Schwann cells (luciferase reporters placed in the Pmp22 gene), FLuc/NLuc coincidence luminescence, 24 h; Potency, µM (doses to about 57.5 µM), actives largely listed as inhibitors; actives 2% (n = 43,000); AID 1508649, 2021; active = clear falling dose curves in both reporters; inconclusive = both reporters move, but less clearly or upward; inactive = either reporter flat; the % is the NLuc reporter signal
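Luminescent read-out of sequential FLuc and NLuc signals from a reporter embedded in the Pmp22 3' UTR of S16 Schwann cells, taken after 24 h compound exposure at 37C; compounds reducing both signals score as inhibitors of expression.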
Large screens that a line does not name were inactive. Shown are actives, neighbours in structure and some others; about 3% of the full set was active somewhere. Unless noted, calls follow the shape of the dose curve; as a rule, active = well fitted curve in the direction sought with a large enough effect; inconclusive = small, poorly fitted or top-dose-only effect, or another doubt; inactive = no such curve, though single readings can be large; an effect the other way counts as inactive or inconclusive.

COCCN1C(=O)c2[nH]nc(-c3ccccc3O)c2C1c1ccc(Cl)c(Cl)c1 (stereo unspecified)	p53null 39C kill 16µM, S16 viability inconclusive, SKOV3 invasion inconclusive, PMP22 txn inconclusive
CCC1=Nc2cc(C(=O)NC3CCC(C)CC3)ccc2Sc2ccc(C)cc21 (stereo unspecified)	pS6 MEF inh inconclusive, PMP22 txn 5.7µM
CCOc1ccc(Nc2nc(-c3c(C)nc4ccccn34)cs2)cc1	none (no result: pS6 MEF inh, p53null 32C kill, p53null 39C kill, S16 viability, PMP22 txn)
COc1ccc(-n2c(C)c([N+](=O)[O-])c3ccc(O)cc32)cc1	none (no result: pS6 MEF inh, p53null 32C kill, p53null 39C kill, S16 viability, PMP22 txn)
COc1ccc(-c2[nH]nc3nc(-c4cc(OC)c(OC)c(OC)c4)cc(C(=O)O)c23)cc1	pS6 MEF inh 16µM
Cn1cnc(=N)c2[nH]cnc21	none (no result: pS6 MEF inh, p53null 32C kill, p53null 39C kill, S16 viability, PMP22 txn)
Cn1cc(C(=O)O)c(=O)c2cc(S(=O)(=O)N3CCOCC3)ccc21	S16 viability 14.1µM, PMP22 txn inconclusive
O=C(Oc1ccccc1Cl)c1cc(-c2ccc3c(c2)OCCO3)on1	p53null 32C kill 20µM, p53null 39C kill inconclusive, PMP22 txn inconclusive
CCCOc1cccc(C2c3c(-c4ccccc4O)n[nH]c3C(=O)N2Cc2ccco2)c1 (stereo unspecified)	pS6 MEF inh 15µM, p53null 39C kill 18µM, SKOV3 invasion inconclusive, PMP22 txn inconclusive
Cc1cccc(NC(c2cccc(Cl)c2)c2ccc3cccnc3c2O)n1 (stereo unspecified)	pS6 MEF inh inconclusive, p53null 32C kill inconclusive, p53null 39C kill 2.5µM, S16 viability inconclusive, PMP22 txn inconclusive
COc1ccc(NS(=O)(=O)c2cc(Br)cc3c2N(C(=O)C2CC2)CC3)cc1OC	pS6 MEF inh inconclusive, PMP22 txn 14µM
O=C(NCc1cccs1)c1ccc(CSc2nc3cccnc3n2Cc2ccccc2)cc1	S16 viability inconclusive
CCOc1cc(C(=O)Nc2ccc(Cl)c(-c3nc4ccccc4[nH]3)c2)cc(OCC)c1OCC	none (no result: pS6 MEF inh, p53null 32C kill, p53null 39C kill, S16 viability, PMP22 txn)
COc1ccc(C(=O)Nc2ccc3c(c2)OCCO3)cc1	p53null 32C kill 11µM, p53null 39C kill 11µM (no result: pS6 MEF inh, S16 viability, SKOV3 invasion, PMP22 txn)
N=c1n(CCO)c2ccccc2n1CCOc1ccc(F)cc1	pS6 MEF inh inconclusive (no result: S16 viability, PMP22 txn)
CC1=Nc2cc(C(=O)NC3CCCC3)ccc2Sc2ccc(Br)cc21	pS6 MEF inh inconclusive, PMP22 txn inconclusive
COc1ccc(OC)c(S(=O)(=O)NCC(c2cccs2)S(=O)(=O)c2ccc(F)cc2)c1 (stereo unspecified)	pS6 MEF inh inconclusive, S16 viability inconclusive, PMP22 txn inconclusive
Cc1[nH]c(C=C2C(=O)Nc3ccccc32)c(C)c1CCC(=O)O	none (no result: pS6 MEF inh, p53null 32C kill, p53null 39C kill, S16 viability, PMP22 txn)
O=C(Nc1c(Cl)cccc1Cl)c1cc(-c2cccc(O)c2)on1	p53null 39C kill 12.6µM (no result: S16 viability, PMP22 txn)
Cc1c(-c2nc(-c3ccccc3F)no2)nnn1-c1cc(F)ccc1F	p53null 32C kill inconclusive, p53null 39C kill 3.2µM, PMP22 txn inconclusive

Source: PubChem BioAssay (National Center for Advancing Translational Sciences (NCATS))
